IL1B secr inh: qHTS for Inhibitors of Inflammasome Signaling: IL-1-beta AlphaLISA Primary Screen; THP-1 LPS/ATP IL-1B secretion, AlphaLISA, 16 h; stronger effect = lower value; activity change, % at 57.5 µM; 360,000 compounds, 4.7% hits; AID 743279, 2014; in the data active = activity change below about -50%; inconclusive = mostly about -30% to -49%; also: % is scaled to controls: 0 for no effect and ±100 for the full control effect
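Secreted IL-1B measured by AlphaLISA bead assay after 16 h compound exposure of THP-1 cells; compounds (final up to 57.5 uM) added 1 h before LPS (250 ng/mL) and ATP (1.25 mM) stimulation; lower signal means less secretion.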
TDP1 cell CPT: qHTS for Inhibitors of human tyrosyl-DNA phosphodiesterase 1 (TDP1): qHTS in cells in presence of CPT; chicken DT40 Tdp1-/-;hTDP1 cells + 20 nM CPT, ATP luminescence, 48 h; Potency, µM (titrated, usually from 46.2 µM), for inactives: at the highest dose activity change, negative = growth inhibition, hits mostly inhibitors; 420,000 compounds, 12% hits; AID 686979, 2013; also: potency is read from the fitted curve at half-maximal effect; % is scaled to controls: 0 for no effect and ±100 for the full control effect; nearly all actives have a fitted effect of over 55% in size
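Chicken DT40 Tdp1-/- cells complemented with human TDP1, 400 cells/well, exposed to compounds plus 20 nM camptothecin for at least 48 h at 37 C; viability read as ATP content by CellTiter-Glo luminescence.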
DT40 TDP1 no CPT: qHTS for Inhibitors of human tyrosyl-DNA phosphodiesterase 1 (TDP1): qHTS in cells in absence of CPT | DT40 Tdp1-/- hTDP1 cells, no CPT, ATP luminescence, 48 h | Potency, µM (titrated, usually from 46.2 µM), for inactives: at the highest dose activity change, negative = growth inhibition, actives largely listed as inhibitors | 420,000 compounds, 15% hits; also: potency is read from the fitted curve at half-maximal effect; % is scaled to controls: 0 for no effect and ±100 for the full control effect; nearly all actives have a fitted effect of over 55% in size
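Camptothecin absent (DMSO only). Human TDP1-complemented DT40 knockout cells, 400 cells/well, 37 °C for minimum 48 hr; ATP measured via CellTiter-Glo, 30 min dark incubation, luminescence.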
HepG2 tox: qHTS for Inhibitors of TGF-b: Cytotox Counterscreen; HepG2 CAGA-GFP viability, ATP luminescence, 18 h; Potency, µM (top dose mostly 46.1 µM), inactives show at the top dose activity change, negative = cytotoxicity, hits mostly cytotoxic; 410,000 compounds, 0.76% hits; AID 588856, 2011; also: potency is read from the fitted curve at half-maximal effect
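CellTiter-Glo luminescence gave cytotoxicity after 18 hours at 37 degrees C. The cells were HepG2 CAGA-GFP in 1% FBS DMEM, stimulated with 500 pg/mL TGF-beta after compound addition. %Activity was normalised to no-cell wells (complete cell-killing) and DMSO (no toxicity), and curves were fitted and classified.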
TGFb inhibitor: qHTS for Inhibitors of TGF-b. HepG2 CAGA-GFP TGF-b/SMAD3 reporter, GFP fluorescence, 18 h; TGF-beta stimulated, 500 pg/mL final. Potency, µM (top dose mostly 46.1 µM), for inactives: top-dose activity, negative = inhibition, most hits filed as inhibitors. 410,000 compounds, 1.2% hits; also: potency is read from the fitted curve at half-maximal effect; % is scaled to controls: 0 for no effect and ±100 for the full control effect; nearly all actives have a fitted effect of over 65% in size
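First, reporter cells (HEPG2 CAGA-GFP) rested 2 h at 37 degrees C. Next, compounds were pinned in and TGF-beta added to 500 pg/mL final. After 18 h, GFP was imaged per cell and summed per well.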
ASM inhibitor: Inhibitors of Secretory Acid Sphingomyelinase (S-ASM): qHTS | 340,000 compounds, 0.006% hits | AID 504937, 2011 | Potency, µM (doses to about 57.5 µM), for the others: at the top dose activity change, negative = inhibition, most hits filed as inhibitors | placental ASM, HMU-PC fluorogenic substrate, 60 min | Sphingomyelin phosphodiesterase (Homo sapiens), P17405; also: potency is read from the fitted curve at half-maximal effect
Target sequence (P17405 47-631 limits assumed): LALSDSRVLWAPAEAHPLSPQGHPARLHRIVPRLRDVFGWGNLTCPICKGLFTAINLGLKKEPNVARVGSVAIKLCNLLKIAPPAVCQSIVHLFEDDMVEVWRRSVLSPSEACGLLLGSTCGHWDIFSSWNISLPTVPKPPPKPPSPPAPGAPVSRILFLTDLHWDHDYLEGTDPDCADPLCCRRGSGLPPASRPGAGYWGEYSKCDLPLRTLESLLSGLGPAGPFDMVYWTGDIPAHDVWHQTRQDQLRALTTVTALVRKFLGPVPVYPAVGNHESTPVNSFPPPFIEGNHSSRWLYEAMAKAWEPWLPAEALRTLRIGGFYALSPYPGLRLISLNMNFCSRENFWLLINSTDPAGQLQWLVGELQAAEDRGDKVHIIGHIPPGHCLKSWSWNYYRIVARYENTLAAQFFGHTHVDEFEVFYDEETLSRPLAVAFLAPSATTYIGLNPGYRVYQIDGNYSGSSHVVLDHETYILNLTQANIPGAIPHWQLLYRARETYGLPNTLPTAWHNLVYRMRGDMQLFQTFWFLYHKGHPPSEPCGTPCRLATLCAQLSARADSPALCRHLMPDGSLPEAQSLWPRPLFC
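qHTS format. ASM enzyme prepared from human placenta hydrolyses the fluorogenic substrate HMU-PC0 (9 uM final) over 60 min at 37 °C after a 10 min compound preincubation.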
The depositor's hits bear a star; ? = inconclusive; . = not tested or not shown. This is a sample that favours compounds with a hit; in the whole collection about 19% have one here. Unless noted, calls follow the shape of the dose curve; as a rule, active = well fitted curve in the direction sought with a large enough effect; inconclusive = small, poorly fitted or top-dose-only effect, or another doubt; inactive = no such curve, though single readings can be large; an effect the other way counts as inactive or inconclusive.

SMILES	IL1B secr inh	TDP1 cell CPT	DT40 TDP1 no CPT	HepG2 tox	TGFb inhibitor	ASM inhibitor
Cn1ccc2c(OCC(=O)Nc3ccc(OC(F)(F)F)cc3)cccc2c1=O	.	11.6µM*	7.31µM*	-34.6%	-18.4%	.
O=C(Nc1ccccc1C(F)(F)F)N1CC=C(c2c[nH]c3ccccc23)CC1	.	20.6µM*	25.9µM*	-39.0%	-19.4%	.
Cc1ccc(C(=O)Nc2cc3ccccc3oc2=O)cc1	36.6	2.06µM*	3.66µM*	-2.8%	-1.4%	3.2%
Cc1cc2nc(Sc3c([N+](=O)[O-])nc(C)n3Cc3ccccc3)[nH]c2cc1C	-97.6*	7.31µM*	11.6µM*	-11.3%	-20.4%	-0.3%
CCCCNc1c(CC(C)C)nc2nc(C)cc(C)n12	13.9	16.4µM*	23.1µM*	.	.	.
CCOc1ccc(S(=O)(=O)N(CC(=O)Nc2cccnc2)c2ccc(F)cc2)cc1	-7.3	?	?	-27.5%	?	0.8%
COc1ccc(CCNc2nc3c(c(=O)n(C)c(=O)n3C)n2Cc2ccccc2Cl)cc1OC	.	13µM*	7.31µM*	-2.6%	1.1%	.
CN(C)C(=O)c1ccc(-c2nc(Nc3ccc(F)cc3)c3ccccc3n2)cc1	.	?	23.1µM*	.	.	.
CCC1CCCCN1CCCNC(=O)c1ccc2c(c1)sc1nc(-c3ccc(F)cc3)cn12 (stereo not given)	.	4.11µM*	2.59µM*	-47.2%	-15.4%	.
COc1ccc(Cl)cc1NC(=O)CSc1cn(CC(=O)N2CCCCCC2)c2ccccc12	.	13µM*	11.6µM*	-8.4%	?	.
Cc1ccnc(NC2(C(F)(F)F)N=C3SCCN3C2=O)c1 (stereo not given)	23.8	1.4%	4.6%	0.2%	0.0%	7.3%
Cc1cc(Nc2ccc(C(C)C)cc2)nc(-n2nc(C)cc2C)n1	.	0.581µM*	0.82µM*	-47.8%	?	.
O=C(NC1CCCC1)C(c1ccncc1)N(Cc1ccccc1)C(=O)c1ccc(-c2ccccc2)[nH]1 (stereo not given)	-79.2*	20.6µM*	16.4µM*	-7.0%	?	-11.1%
Cc1cscc1-c1cc2nc(NCCCN(C)C)n(C)c(=O)c2s1	?	16.4µM*	?	-11.1%	-7.7%	.
CCC(C)(C)NC(=O)CSc1nc(Cc2ccccc2)nc2ccccc12	-64.2*	?	?	-1.1%	-28.1%	-13.3%
CC(=O)c1c(C)[nH]c(C(=O)COc2cc(C)ccc2C(C)C)c1C	39.4	8.2µM*	4.61µM*	-29.6%	-32.2%	-7.2%
COc1ccccc1CNC(=O)COc1ccccc1OC	-1.5	-9.3%	-1.2%	-30.5%	-20.5%	-2.1%
Fc1cccc(NC(=S)NNc2c3ccccc3nc3ccccc23)c1	7.0	1.3µM*	0.92µM*	-26.1%	?	74.3%
C/C=C/c1ccc(OCC(O)CNCCc2ccc(OC)cc2)c(OC)c1 (stereo not given)	?	?	?	-40.6%	?	-4.8%
O=C(COC(=O)/C=C/c1ccc(F)cc1)NC(=O)NCc1ccccc1	9.3	2.8%	-1.1%	-0.9%	-0.3%	.
O=C(COCc1cc(-c2ccc(F)cc2)on1)Nc1cc(Cl)ccc1O	.	?	?	-47.1%	?	.
COC(=O)c1ccc(Cl)cc1NC(=O)NCc1c(-n2cccc2)sc2c1CCCC2	.	?	?	-3.7%	-2.9%	.
CCOC(=O)c1ccc(NC(=O)C2Cc3ccccc3CN2S(=O)(=O)c2ccc(Cl)cc2)cc1 (stereo not given)	.	?	16.4µM*	-29.9%	.	.
CCOc1ccccc1NS(=O)(=O)c1ccc(N2CCCCS2(=O)=O)cc1	.	?	?	10.0%	6.6%	.
Cc1ccc(Cl)cc1N1CCN(C(=O)c2c(C)oc3ncnc(N4CCCCC4)c23)CC1	.	9.2µM*	6.51µM*	-66.0%	?	.
SMILES	IL1B secr inh	TDP1 cell CPT	DT40 TDP1 no CPT	HepG2 tox	TGFb inhibitor	ASM inhibitor
C[C@H](CO)N1C[C@H](C)[C@H](CN(C)C(=O)Nc2ccccc2F)OCc2cnnn2CCCC1=O	1.2	-0.3%	4.6%	11.1%	20.1%	.
COc1ccc(/C=C/c2c([N+](=O)[O-])c(=O)n(C)c(=O)n2C)cc1	-12.5	-0.2%	-2.9%	-3.4%	-1.4%	-1.3%
CCCNC(=S)Nc1ccc(Cl)cc1C	2.7	-1.8%	-11.9%	3.5%	-16.0%	5.9%
O=S(=O)(c1cccs1)N1CCN(CC(O)COc2cc(Cl)ccc2Cl)CC1 (stereo not given)	-16.2	?	23.1µM*	-26.5%	?	-6.1%
CC(=O)N1c2ccccc2CC1C(=O)N1CCN(c2cccc(Cl)c2)CC1 (stereo not given)	.	?	-13.5%	-0.1%	31.1%	.
Cc1ccc(/C(N)=N/OC(=O)c2cccc(Cn3cc(C(F)(F)F)ccc3=O)c2)cc1	-68.5*	?	18.4µM*	-22.4%	-0.3%	-5.3%
Cc1cccc(N2CN=C3SCC(=O)N3C2)c1	-25.4	-28.6%	?	21.6%	-10.5%	3.6%
C=CCOC(=O)C1=C[C@H](c2coc3ccccc3c2=O)[C@@H](CCCO)[C@H](OCC)O1	28.4	-23.2%	-15.5%	-0.4%	?	-0.2%
Cc1cc(C)c2cc(C=O)c(Cl)nc2c1	36.2	1.16µM*	1.03µM*	5.4%	2.0%	2.5%
C=CCOn1c(=O)c(-c2ccc(Cl)cc2)[n+]([O-])c2ccccc21	9.7	-11.1%	2.8%	13.9%	3.1%	5.4%
Cc1cccc(OCc2nnc(SCC(=O)N3CCN(c4ccccc4)CC3)o2)c1C	-1.6	?	18.4µM*	-0.6%	12.8%	-6.8%
OCCC1CN(Cc2nc3ccccc3s2)CCN1C1CCCC1 (stereo not given)	0.0	-11.9%	-3.1%	-26.1%	-6.5%	0.9%
CCCc1nc2ccccc2c(=O)n1-c1c(C)n(C)n(-c2ccccc2)c1=O	30.8	25.9µM*	18.4µM*	-2.5%	0.0%	1.1%
CCc1nc2ccc(C(=O)Nc3ccc(OC)c(OC)c3)cn2c1N(C)Cc1ccc(OC)cc1	?	?	?	-28.2%	0.3%	.
CC(CS(=O)(=O)c1ccc2c(c1)NC(=O)CS2)C(=O)N1CCN(c2cccc(Cl)c2)CC1 (stereo not given)	-25.3	18.4µM*	?	-6.4%	-11.4%	-4.4%
CC(=O)c1ccc(NC(=S)NCCc2ccc(S(N)(=O)=O)cc2)cc1	-25.3	-26.1%	?	2.6%	-1.1%	1.8%
